Test results as given in PubChem BioAssay (NCI).
Compounds without any hit were thinned out: in the full panel of roughly 83,000, 20% have a hit.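 Activity criterion: percent growth below 10, measured after cells in 96-well plates were exposed to a single compound concentration for 48 hours.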 Values without a mark were called inactive. Active and inactive are the calls of the source.

System: OVCAR-4 ovarian
Test: NCI-60 one-dose screen, 48 h (100 = growth as untreated, 0 = no growth, -100 = all killed)
Conditions: 10 µM

Row | SMILES | growth
1 | COc1ccc(-c2cc(-c3ccccc3)nc(SCCCCCCC(=O)NO)n2)cc1 | 76.6%
2 | COc1ccc(-c2nn(-c3cccc(Cl)c3)cc2-c2c(C#N)c(=O)n3[nH]c(-c4ccccc4)nc3c2C#N)cc1 | 97.3%
3 | Clc1nc2ccccc2cc1Cn1nnc(Cc2ccccc2)n1 | 29.7%
4 | CN1CCc2c(sc3nc4n(-c5ccc(Cl)cc5)cnn4c(=O)c23)C1 | 111%
5 | Cc1c2c[n+](C(C)C)ccc2c(C)c2c1[nH]c1ccccc12 | 13.8%
6 | Cc1c2cnccc2c(C)c2c1c1cc(O)ccc1n2C(C)C | 25%
7 | CC(C)(C)OC(=O)CN1CCc2c(sc3ncnc(N/N=C/c4cccc5ccccc45)c23)C1 | 54.5%
8 | Nc1nc(-c2cccnc2)nc2c1sc(=S)n2-c1ccccc1 | 128%
9 | CC(C)(C)OC(=O)N1CCc2c(sc3ncnc(N/N=C/c4cccc(Br)c4)c23)C1 | 54.9%
10 | O=C(CCCSc1nc(-c2ccc(Cl)cc2)cc(-c2ccc(Cl)cc2)n1)NO | 19.2%
11 | CN1CCc2c(sc3nc4n(-c5ccc(Cl)cc5)c(=O)[nH]n4c(=O)c23)C1 | 109%
12 | CCNc1nc(C(F)(F)F)nc2c1sc(=S)n2-c1ccccc1 | 98.2%
13 | IC(I)I | 108%
14 | Cc1cc(NC(=O)c2ccc(C)c(Nc3nccc(-c4cccnc4)n3)c2)cc(-n2cnc(C)c2)c1 | -28.7% (active)
15 | c1cncc(-c2csc(-c3c[nH]c4ccccc34)n2)c1 | 79.1%
16 | Cc1ccc(NC(=S)NNC(=S)Nc2ccc(C)cc2)cc1 | 106%
17 | Cc1ccc(C2=NN(c3ccc(S(C)(=O)=O)cc3)C(=O)CC2)cc1 | 60.8%
18 | CCc1ccc(C2=NN(c3ccc(S(C)(=O)=O)cc3)C(=O)CC2)cc1 | 76.2%
19 | COc1ccc(-c2nn(-c3cccc(Cl)c3)cc2/C=C2\NC(=S)N(c3ccc(Cl)cc3)C2=O)cc1 | -62.1% (active)
20 | COc1ccc(-c2nn(-c3cccc(Cl)c3)cc2-c2c(C#N)c(=O)n3[nH]c(-c4ccc(C)cc4)nc3c2C#N)cc1 | 57.1%
21 | CCOC(=O)c1sc2ncnc(Nc3ccc4c(cnn4C(=O)Nc4ccc(C)c(Cl)c4)c3)c2c1C | 115%
22 | Nc1ccccc1NC(=O)c1ccc(CCCC(=O)Nc2ccc(C3CC3N)cc2)cc1 (stereo not drawn) | 49.7%
23 | Cc1c(O)c(=O)ccn1C1CCC(CC2CCC(n3ccc(=O)c(O)c3C)CC2)CC1 (stereo not drawn) | 32.2%
24 | Cc1c2cnccc2c(C)c2c1oc1ccccc12 | 98.9%

System: SK-OV-3 ovarian
Test: as above
Conditions: 10 µM

Row | SMILES | growth
25 | COc1ccc2nc(Cl)c(Cn3nnc(Cc4ccccc4)n3)cc2c1 | 49.4%
26 | C=C/C(C)=C/C[C@]1(C)[C@H](C)[C@@H](OC(=O)CCC)[C@H](O)[C@@]23C(=C[C@H](OC)C[C@@H]12)[C@@H](OC(=O)CCC)O[C@H]3OC(C)=O | -89.7% (active)
27 | COc1ccc(-c2cc(-c3cc(OC)ccc3OC)nc(N)c2C#N)cc1 | 62.9%
28 | COc1ccc(-c2nn(-c3cccc(Cl)c3)cc2-c2cc(-c3ccccc3)nc(N)n2)cc1 | 98.5%
29 | COc1ccccc1-n1c(-c2sc(NC(C)=O)nc2C)n[nH]c1=S | 109%
30 | COc1cc2c3c(n(C4CCN(C)CC4)c(=O)c2cc1OC)-c1cc2c(cc1C3=O)OCO2 | 48.7%
31 | COc1cc(-c2ccc[nH]2)[nH]c1/C=C1\N=C(C)C(C(=O)NC(C)C)=C1C | 50.7%
32 | COc1ccc(-c2nn(-c3cccc(Cl)c3)cc2C=C(C#N)C#N)cc1 | -0.205% (active)
33 | Fc1ccc2[nH]cc(-c3nc(-c4ccsc4)cs3)c2c1 | 80.5%
34 | CCn1c2ccc(O)cc2c2c(C)c3c[n+](C)ccc3c(C)c21 | 71.2%
35 | CC[C@H]1OC(=O)[C@H](C)[C@@H](O[C@H]2C[C@@](C)(OC)[C@@H](O)[C@H](C)O2)[C@H](C)[C@@H](O[C@@H]2O[C@H](C)C[C@H](N(C)C)[C@H]2O)[C@](C)(OC)C/C(C)=C2/O[C@@]1(C)C=C2C | 102%
36 | N#Cc1c(-c2ccc(Cl)cc2)cc(-c2cc(O)ccc2O)nc1N | 45.2%
37 | COc1cc2c3c(n([C@@H]4CCOC4)c(=O)c2cc1OC)-c1cc2c(cc1C3=O)OCO2 | 24.7%
38 | COc1ccc(-c2cc(-c3ccccc3)nc(SCCCCCCC(=O)NO)n2)cc1 | 61.2%
39 | COc1ccc(-c2nn(-c3cccc(Cl)c3)cc2-c2c(C#N)c(=O)n3[nH]c(-c4ccccc4)nc3c2C#N)cc1 | 102%
40 | Clc1nc2ccccc2cc1Cn1nnc(Cc2ccccc2)n1 | 57.4%
41 | CN1CCc2c(sc3nc4n(-c5ccc(Cl)cc5)cnn4c(=O)c23)C1 | 91.4%
42 | O=C(CCCCNC(=O)c1nc(-c2ccccc2)n(-c2ccccc2)n1)NO | 13.2%
43 | Cc1c2c[n+](C(C)C)ccc2c(C)c2c1[nH]c1ccccc12 | -1.05% (active)
44 | Cc1c2cnccc2c(C)c2c1c1cc(O)ccc1n2C(C)C | -15.7% (active)

Row | SMILES | growth
45 | CC(C)(C)OC(=O)CN1CCc2c(sc3ncnc(N/N=C/c4cccc5ccccc45)c23)C1 | 67.4%
46 | Nc1nc(-c2cccnc2)nc2c1sc(=S)n2-c1ccccc1 | 103%
47 | CC(C)(C)OC(=O)N1CCc2c(sc3ncnc(N/N=C/c4cccc(Br)c4)c23)C1 | 62.2%
48 | O=C(CCCSc1nc(-c2ccc(Cl)cc2)cc(-c2ccc(Cl)cc2)n1)NO | 14.2%
49 | CN1CCc2c(sc3nc4n(-c5ccc(Cl)cc5)c(=O)[nH]n4c(=O)c23)C1 | 96.8%
50 | CCNc1nc(C(F)(F)F)nc2c1sc(=S)n2-c1ccccc1 | 102%
51 | Cc1cc(NC(=O)c2ccc(C)c(Nc3nccc(-c4cccnc4)n3)c2)cc(-n2cnc(C)c2)c1 | 27.6%
52 | c1cncc(-c2csc(-c3c[nH]c4ccccc34)n2)c1 | 79.3%
53 | Cc1ccc(NC(=S)NNC(=S)Nc2ccc(C)cc2)cc1 | 59.7%
54 | Cc1ccc(C2=NN(c3ccc(S(C)(=O)=O)cc3)C(=O)CC2)cc1 | 19.9%
55 | CCc1ccc(C2=NN(c3ccc(S(C)(=O)=O)cc3)C(=O)CC2)cc1 | 28.7%
56 | COc1ccc(-c2nn(-c3cccc(Cl)c3)cc2/C=C2\NC(=S)N(c3ccc(Cl)cc3)C2=O)cc1 | -47.8% (active)
57 | COc1ccc(-c2nn(-c3cccc(Cl)c3)cc2-c2c(C#N)c(=O)n3[nH]c(-c4ccc(C)cc4)nc3c2C#N)cc1 | 55.7%
58 | c1cnc2[nH]cc(-c3nc(-c4ccsc4)cs3)c2c1 | 92.8%
59 | O=C1NC(=O)c2c(CCCSc3nc4ccccc4c(=O)n3CCc3ccccc3)cccc21 | 86.2%
60 | CCOC(=O)c1sc2ncnc(Nc3ccc4c(cnn4C(=O)Nc4ccc(C)c(Cl)c4)c3)c2c1C | 97.3%
61 | Nc1ccccc1NC(=O)c1ccc(CCCC(=O)Nc2ccc(C3CC3N)cc2)cc1 (stereo not drawn) | 32.4%
62 | Cc1c(O)c(=O)ccn1C1CCC(CC2CCC(n3ccc(=O)c(O)c3C)CC2)CC1 (stereo not drawn) | 49.9%
63 | Cc1c2cnccc2c(C)c2c1oc1ccccc12 | 71.2%
